# Measured values reported in PubChem BioAssay AID1159580 (chemical genetic matrix, 2015).
# In all, about 5,500 compounds went through this assay and about 2,000 (36%) were called active. Another 18% or so got no clear call; they are omitted. Some of the results follow. Values without a mark were called inactive. Rule as the data show it: active = normalized growth mostly below about 0.91 (no sharp cut-off); inconclusive = no clear call, values can overlap the other calls; inactive = mostly above about 0.92.
# Test: chemical genetic growth profiling, strain panel (AID 1159580);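 also: tested at 20 µM; growth read once vehicle control cultures reached saturation at 30 °C; 1 = growth at the plate median or of vehicle wells; lower values mean less growth of the strain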
# Settings: S. cerevisiae deletion strains, growth OD
smiles,measurement,setting,value
CC(C)CCCC(C)[C@H]1CCC2C3CC=C4CC(=O)CC[C@]4(C)C3CC[C@@]21C (stereo partly drawn),normalized growth,"locus YJR066W, strain TOR1, stronger effect = lower value",0.928
same,normalized growth,"locus YJR075W, strain HOC1, stronger effect = lower value",0.968
same,normalized growth,"locus YKL009W, strain mrt4, stronger effect = lower value",0.943
same,normalized growth,"locus YKL068W, stronger effect = lower value",0.993
same,normalized growth,"locus YKL085W, strain MDH1 (second series), stronger effect = lower value",0.99
same,normalized growth,"locus YKL085W, strain MDH1, stronger effect = lower value",0.99
same,normalized growth,"locus YKL160W, strain elf1, stronger effect = lower value",0.965
same,normalized growth,"locus YKL190W, strain CNB1, stronger effect = lower value",0.984
same,normalized growth,"locus YKR001C, strain vps1, stronger effect = lower value",0.914
same,normalized growth,"locus YKR026C, strain gcn3, stronger effect = lower value",0.993
same,normalized growth,"locus YKR091W, strain srl3, stronger effect = lower value",0.994
same,normalized growth,"locus YLL001W, strain dnm1, stronger effect = lower value",0.988
same,normalized growth,"locus YLL026W, stronger effect = lower value",0.988
same,normalized growth,"locus YLL041C, strain sdh2, stronger effect = lower value",0.981
same,normalized growth,"locus YLR027C, strain aat2, stronger effect = lower value",0.981
same,normalized growth,"locus YLR039C, strain RIC1, stronger effect = lower value",0.696
same,normalized growth,"locus YLR058C, strain SHM2, stronger effect = lower value",0.967
same,normalized growth,"locus YLR102C, strain apc9, stronger effect = lower value",0.989
same,normalized growth,"locus YLR113W, strain HOG1, stronger effect = lower value",0.91
same,normalized growth,"locus YLR221C, strain rsa3, stronger effect = lower value",0.949
same,normalized growth,"locus YLR258W, strain gsy2, stronger effect = lower value",1.01
same,normalized growth,"locus YLR262C, strain YPT6 (second series), stronger effect = lower value",0.855 (active)
same,normalized growth,"locus YLR262C, strain YPT6, stronger effect = lower value",0.66
same,normalized growth,"locus YLR268W, strain sec22, stronger effect = lower value",0.974
same,normalized growth,"locus YLR320W, strain mms22, stronger effect = lower value",0.999
same,normalized growth,"locus YLR330W, strain CHS5, stronger effect = lower value",0.985
same,normalized growth,"locus YLR342W, strain FKS1 (second series), stronger effect = lower value",0.946
same,normalized growth,"locus YLR342W, strain FKS1, stronger effect = lower value",1.01
same,normalized growth,"locus YLR357W, strain rsc2, stronger effect = lower value",1.02
same,normalized growth,"locus YLR370C, strain arc18, stronger effect = lower value",0.99
same,normalized growth,"locus YLR371W, strain rom2, stronger effect = lower value",0.989
same,normalized growth,"locus YLR384C, strain iki3, stronger effect = lower value",0.995
same,normalized growth,"locus YLR418C, strain cdc73, stronger effect = lower value",0.753 (active)
same,normalized growth,"locus YML016C, strain PPZ1, stronger effect = lower value",0.996
same,normalized growth,"locus YML032C, strain rad52, stronger effect = lower value",0.91
same,normalized growth,"locus YML120C, strain ndi1, stronger effect = lower value",0.949
same,normalized growth,"locus YML124C, strain tub3, stronger effect = lower value",0.995
same,normalized growth,"locus YMR058W, strain fet3, stronger effect = lower value",0.981
same,normalized growth,"locus YMR078C, strain ctf18, stronger effect = lower value",0.981
same,normalized growth,"locus YMR125W, strain sto1, stronger effect = lower value",0.985
same,normalized growth,"locus YMR129W, stronger effect = lower value",1
same,normalized growth,"locus YMR205C, strain PFK2, stronger effect = lower value",1.03
same,normalized growth,"locus YMR223W, strain ubp8, stronger effect = lower value",0.925
same,normalized growth,"locus YMR231W, strain pep5, stronger effect = lower value",1
same,normalized growth,"locus YMR307W, strain GAS1, stronger effect = lower value",0.875
same,normalized growth,"locus YNL067W, strain RPL9B, stronger effect = lower value",0.987
same,normalized growth,"locus YNL071W, strain lat1, stronger effect = lower value",0.978
same,normalized growth,"locus YNL183C, strain NPR1, stronger effect = lower value",0.937
same,normalized growth,"locus YNL209W, strain ssb2, stronger effect = lower value",1
same,normalized growth,"locus YNL233W, strain BNI4, stronger effect = lower value",0.932
same,normalized growth,"locus YNL248C, strain rpa49, stronger effect = lower value",0.93
same,normalized growth,"locus YNL250W, strain rad50, stronger effect = lower value",0.965
same,normalized growth,"locus YNL271C, strain bni1, stronger effect = lower value",0.977
same,normalized growth,"locus YNL298W, strain CLA4, stronger effect = lower value",0.979
same,normalized growth,"locus YNL307C, strain MCK1, stronger effect = lower value",0.842 (active)
same,normalized growth,"locus YNL322C, strain KRE1 (second series), stronger effect = lower value",0.99
same,normalized growth,"locus YNL322C, strain KRE1, stronger effect = lower value",0.991
same,normalized growth,"locus YNR049C, strain mso1, stronger effect = lower value",0.986
same,normalized growth,"locus YNR052C, strain pop2, stronger effect = lower value",0.98
same,normalized growth,"locus YOL006C, strain TOP1, stronger effect = lower value",1.01
same,normalized growth,"locus YOL012C, strain htz1",1.02
same,normalized growth,"locus YOL147C, strain pex11, stronger effect = lower value",0.989
same,normalized growth,"locus YOR001W, strain rrp6, stronger effect = lower value",0.933
same,normalized growth,"locus YOR061W, strain CKA2, stronger effect = lower value",0.954
same,normalized growth,"locus YOR069W, strain VPS5, stronger effect = lower value",0.988
same,normalized growth,"locus YOR070C, strain gyp1, stronger effect = lower value",0.978
same,normalized growth,"locus YOR080W, strain dia2, stronger effect = lower value",0.996
same,normalized growth,"locus YOR083W, strain WHI5, stronger effect = lower value",0.944
same,normalized growth,"locus YOR106W, strain vam3, stronger effect = lower value",0.965
same,normalized growth,"locus YOR136W, strain idh2, stronger effect = lower value",0.993
same,normalized growth,"locus YOR144C, strain elg1, stronger effect = lower value",0.993
same,normalized growth,"locus YOR184W, strain ser1, stronger effect = lower value",0.945
same,normalized growth,"locus YOR231W, strain MKK1, stronger effect = lower value",0.965
same,normalized growth,"locus YOR265W, strain rbl2, stronger effect = lower value",0.986
same,normalized growth,"locus YOR270C, strain vph1, stronger effect = lower value",0.922
same,normalized growth,"locus YOR290C, strain snf2, stronger effect = lower value",0.959
same,normalized growth,"locus YOR316C, strain cot1, stronger effect = lower value",0.988
same,normalized growth,"locus YPL051W, strain arl3, stronger effect = lower value",0.956
same,normalized growth,"locus YPL078C, strain atp4, stronger effect = lower value",0.951
same,normalized growth,"locus YPL106C, strain sse1, stronger effect = lower value",1.03
same,normalized growth,"locus YPL240C, strain hsp82, stronger effect = lower value",0.989
same,normalized growth,"locus YPL241C, strain CIN2, stronger effect = lower value",0.995
same,normalized growth,"locus YPL256C, strain CLN2, stronger effect = lower value",1.01
same,normalized growth,"locus YPR119W, strain clb2, stronger effect = lower value",1
same,normalized growth,"locus YPR141C, strain kar3, stronger effect = lower value",0.988
same,normalized growth,"locus YPR163C, strain tif3, stronger effect = lower value",0.977
same,normalized growth,"locus YPR167C, strain met16, stronger effect = lower value",0.96
same,normalized growth,"strain wtn01, stronger effect = lower value",1.02
